Reference: article PMC5540273 (PLoS ONE, 2017)

Experiments:
Conditions in all cases: concentration: 1 μM,replicates: in singlicate; n = 1
[1] = system: LCK
[2] = system: LIMK1
[3] = system: LIMK2
[4] = system: T1, LKB1
T1 construct: gene STK11

[5] = system: T2, LOK
T2 construct: gene STK10

[6] = system: LRRK2
[7] = system: LTK
[8] = system: LYN
[9] = system: T3, LZK
T3 construct: gene MAP3K13

[10] = system: MAK
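Further: KINOMEscan kinase panel screen.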

Row | Compound | %Inh [1] | %Inh [2] | %Inh [3] | %Inh [4] | %Inh [5] | %Inh [6] | %Inh [7] | %Inh [8] | %Inh [9] | %Inh [10]
1 | CC(C(=O)NC1CCN(c2ccnc(Nc3ccc(F)cc3)n2)C1)c1ccc(Cl)cc1 (stereo not shown) [GSK1379713] | 22% | 0% | 0% | 0% | 0% | 14% | 0% | 0% | 0% | 12%
2 | Cn1ccc2ncnc(Oc3ccc(NC(=O)Nc4cnn(C(C)(C)C)c4)c(Cl)c3)c21 | 71% | 1% | 8% | 9% | 99.9% | 0% | 12% | 71% | 0% | 0%
3 | Cc1cccc(-c2nc(Nc3ccncc3)c3sccc3n2)n1 [GW869641] | 20% | 11% | 5% | 0% | 79% | 0% | 35% | 18% | 4% | 0%
4 | C[C@@H](Oc1cc(-n2cnc3ccc(-c4ccncc4)cc32)sc1C(N)=O)c1ccccc1Cl [GSK483724] | 40% | 20% | 0% | 0% | 92.2% | 8% | 25% | 0% | 0% | 29%
5 | CC(=O)c1c(-c2ccncc2)[nH]c(-c2ccncc2)c1C [GW493036] | 0% | 0% | 1% | 0% | 0% | 26% | 0% | 0% | 42% | 34%
6 | Cc1cccc2c(-c3ccncc3)c(-c3ccc(F)cc3)nn12.Cl [GW461487] | 19% | 0% | 4% | 4% | 0% | 26% | 100% | 0% | 5% | 26%
7 | CCN1CCN(CCCC(=O)Nc2n[nH]c3nc(-c4ccc(O)cc4)c(Br)cc23)CC1 [SB-731579] | 66% | 0% | 0% | 23% | 13% | 0% | 20% | 0% | 0% | 35%
